Hits are enriched below; roughly 0.93% of the tested compounds scored in any of these assays.
Phagocyt inh = blocks phagocytosis by macrophages. J774A.1 macrophage IgG-bead phagocytosis, imaging. AID 1029. inhibition, % at 5 µM. 0.07% of 110,000 active;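 active means inhibition above the mean of the plate negative controls plus 5 SD, cut at about 13% in these data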;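 further: phagocytic index as fraction of beads internalized from green versus red external bead signal; plate controls were DMSO negative control for no effect and cytochalasin-D positive control for full effect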
HUVEC tox TNFa = toxic to HUVEC cells under TNF alpha stimulation | HUVEC TNFalpha-stimulated, Hoechst cell count, imaging | cell count reduction, % at 2 µM | 0.17% of 93,000 active;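 active means cell count reduction exceeding the screen mean by over 5 SD, scaled to untreated wells per plate, cut at about 78% in these data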;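 further: cells counted after 24 h of TNF alpha exposure following the 1 h pretreatment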
IL1B NFkB pot = enhances IL-1B driven NFkB nuclear translocation; HUVEC IL-1B NFkB p65 nuclear translocation imaging; activation, % at 2 µM; AID 819; 0.3% of 94,000 active;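 active means activation above 40%, about the mean plus 3 SD, also judged a hit on visual image review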;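 further: percent activation is computed from the nuclear over cytoplasmic p65 intensity ratio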
IL1B cytotox = HUVEC cytotoxicity counter-screen, IL-1B stimulated. 0.41% of 94,000 active. cell count reduction, % at 2 µM. HUVEC cell count loss, Hoechst imaging;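 active means cell count reduction more than 3 SD above the screen-wide mean, cut at about 70% in these data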;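 further: normalized per plate to untreated control cells as the no-loss baseline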
NFkB transloc inh = blocks IL-1B driven NFkB nuclear translocation in HUVEC cells. inhibition, % at 2 µM. HUVEC IL-1B NFkB p65 nuclear translocation imaging. 0.43% of 94,000 active;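 active means inhibition above about 30% together with a positive call from visual inspection of the well image, limit read from the data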;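 further: nuclear over cytoplasmic p65 intensity ratio measured by imaging; 0% = IL-1B stimulated DMSO wells and 100% = unstimulated DMSO wells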
An asterisk follows results filed as active; nt = no result given; + = active, no number; [ ] = remark or other dose.

SMILES	Phagocyt inh	HUVEC tox TNFa	IL1B NFkB pot	IL1B cytotox	NFkB transloc inh
CC(=O)Nc1ccc(NC2(C)C(=O)c3ccccc3C2=O)cc1	-1.3	87.6*	-2.4	-6.5	2.4
COC(=O)c1ccc(C(=O)OC)c(NC(=S)N2CCCC(C)C2)c1 (stereo not given)	-5.6	nt	nt	nt	nt
COC(=O)C1CC(=O)c2sccc2C1 (stereo not given)	2.9	nt	nt	nt	nt
Cc1cc(C)nc(NC(=O)c2c(-c3ccccc3Cl)noc2C)c1	-3.7	nt	nt	nt	nt
CC(=O)Nc1ccc(C(=O)c2ccccc2)cc1	-0.3	nt	nt	nt	nt
COC(=O)c1ccc2c(=O)n(CCCCCC(=O)NCc3ccccc3)c(=O)[nH]c2c1	-0.3	-40.4	14.2	-35.0	-14.2
Cc1ccc(S(=O)(=O)N=S(CCO)CCO)cc1	-4.2	nt	nt	nt	nt
O=C(Nc1ccccc1)C1CCN(C(=O)c2ccccc2)CC1	-0.9	-10.7	1.7	3.0	-1.7
CC1=C(C#N)C(Nc2cccc(C)n2)(C(F)(F)F)C(=O)N1 (stereo not given)	-0.2	81.8*	16.2	-16.0	-16.2
CC(NC(=O)NC(N)=O)(C(F)(F)F)C(F)(F)F	nt	-2.3	40.9*	-24.7	-40.9
CC1CCN(C(=O)c2scc3c2OCCO3)CC1	-0.3	-18.2	39.5	-10.1	-39.5
C=CCn1c(SCc2cc(C(C)=O)ccc2OCC)nc2ccccc2c1=O	8.1	nt	nt	nt	nt
Cn1c(=O)c2c(nc(NCCO)n2CCc2ccccc2)n(C)c1=O	-0.1	nt	nt	nt	nt
O=C(OC1C2CCC1C1CN(CCc3ccccc3)CC12)c1ccccc1 (stereo not given)	-4.3	nt	nt	nt	nt
CN1/C(=C\C(=O)c2ccco2)c2ccccc2CC1(C)C	-0.3	-28.4	-34.5	6.8	34.5*
CC(C)NC(=O)c1nc2ccccc2s1	2.4	-17.1	-2.7	74.3*	2.7
COc1ccnc(Oc2ccccc2)c1C(=O)N/C=N/OCc1ccc(F)cc1Cl	-0.2	-12.7	-14.3	94.9*	14.3
O=C(Nc1cccc2cccnc12)C1CCCC1	0.9	nt	nt	nt	nt
CCCNC(=O)N[C@@H](Cc1ccccc1)C(=O)OC	-1.8	-18.7	3.1	-13.8	-3.1
NC(=O)CCCc1nc(-c2ccccc2Cl)no1	-2.3	-6.7	-13.7	-16.4	13.7
Cc1ccc(NC(=O)c2ccc(CNc3c(N4CCOCC4)c(=O)c3=O)cc2)cc1	0.5	-12.0	-8.1	-1.9	8.1
Cc1ccccc1C1(CCN2CCCCC2)CCOC(C)(C)C1 (stereo not given)	-1.9	nt	nt	nt	nt
Cc1cc(Cl)ccc1NC(=O)CCCN1C(=O)CCC1=O	-0.2	18.1	-43.1	-4.3	43.1*
COC(=O)C1=C(C)N(c2ccc(Cl)c(Cl)c2)C(=O)C1	nt	-10.8	55.4*	-13.2	-55.4
Cc1ccc(S(=O)(=O)N2CCSC2C(=O)O)cc1 (stereo not given)	nt	3.3	-6.8	74.9*	6.8
SMILES	Phagocyt inh	HUVEC tox TNFa	IL1B NFkB pot	IL1B cytotox	NFkB transloc inh
C=CCN1C(=O)CS/C1=N\S(=O)(=O)c1ccc(Cl)cc1	-2.0	nt	nt	nt	nt
O=C(Nc1nccs1)C1CCCN1S(=O)(=O)c1ccc(F)cc1 (stereo not given)	+	-3.4	16.8	-7.5	-16.8
CC(C)N(C(=O)c1ccc2nc3c4ccccc4c4ccccc4c3nc2c1)C(C)C	nt	-22.5	20.1	-20.8	-20.1
Cc1ccccc1-c1noc(CCC(=O)NCC2CCCO2)n1 (stereo not given)	-1.8	1.2	4.0	83.8*	-4.0
COC(=O)c1sc(NC(=O)CCCn2nc([N+](=O)[O-])cc2C)c(C(=O)OC)c1C	-4.4	nt	nt	nt	nt
CCN(C(=O)COC(=O)/C=C/c1ccc(O)c(OC)c1)C1CCS(=O)(=O)C1 (stereo not given)	0.7	nt	nt	nt	nt
O=C1CC(N2CCN(Cc3ccc4c(c3)OCO4)CC2)C(=O)N1Cc1ccc(N2CCCC2=O)cc1 (stereo not given)	nt	91.5*	2.1	8.8	-2.1
CN1/C(=C\C(=O)c2ccccc2Cl)c2ccccc2CC1(C)C	-6.7	nt	nt	nt	nt
COc1cccc(CNCCNC(=O)c2ccco2)c1OC	-0.4	1.2	41.6*	-26.0	-41.6
C=CCSc1nnc2c(n1)OC(c1ccco1)Nc1ccccc1-2 (stereo not given)	-1.6	nt	nt	nt	nt
COc1ccc(C(c2nnnn2C2CCCCC2)N2CCN(c3ccc(OC)cc3)CC2)cc1 (stereo not given)	-1.2	-9.8	56.6*	14.2	-56.6
O=C(O)CCC(=O)Nc1ccccc1C(=O)NCc1ccccc1	-7.2	nt	nt	nt	nt
O=c1cc(CO)oc(CN2CCN(c3ccccc3)CC2)c1O	-2.1	86.1*	13.2	-26.4	-13.2
Cc1c(S(=O)(=O)N2CCN(c3cccc(C(F)(F)F)c3)CC2)c(=O)n(C)c(=O)n1C	-0.9	4.8	4.2	-16.7	-4.2
CC(/C=N\Nc1nnc2c(n1)[nH]c1c(C)cccc12)=C\c1ccco1	1.8	-26.0	-4.7	-5.8	4.7
O=C(CCN1Cc2ccccc2C1)c1ccc2c(c1)OCCO2	-0.4	-27.9	4.9	-50.8	-4.9
O=C(N/N=C/c1ccc([N+](=O)[O-])s1)c1cccnc1	-6.6	nt	nt	nt	nt
CC(C)(C)NC(=O)C1N(c2cccnc2)C(=O)C2C(C(=O)Nc3ccccc3F)C3(C)C=CC21O3 (stereo not given)	0.1	-10.1	5.1	12.0	-5.1
N=c1sccn1CC(=O)Nc1ccc(S(=O)(=O)N2CCOCC2)cc1	-0.6	-15.5	5.2	-44.6	-5.2
CC(NC(=O)Nc1ccc(O)cc1)(C(F)(F)F)C(F)(F)F	nt	18.5	-5.6	-24.3	5.6
CC(C)c1nnc(NC(=O)Cc2ccccc2[N+](=O)[O-])s1	-1.4	nt	nt	nt	nt
CCN(c1ccc(OC)cc1)S(=O)(=O)c1ccc2c(c1)CCN2C(=O)CCC(=O)O	-1.1	-14.7	4.0	-14.3	-4.0
Cc1ccc(C(=O)O/N=C(\N)c2nonc2N)cc1	2.2	nt	nt	nt	nt
Cc1ccc(-n2cnnn2)c(S(=O)(=O)N2CCOCC2)c1	-2.7	-0.8	-35.2	-67.3	35.2*
COc1ccc2c(c1)c1ncn(CCN3CCNCC3)c(=O)c1n2C	nt	-3.7	-15.9	92.4*	15.9
SMILES	Phagocyt inh	HUVEC tox TNFa	IL1B NFkB pot	IL1B cytotox	NFkB transloc inh
O=C(c1ccncc1)N1CCN(C(=O)c2ccco2)CC1	-4.2	-24.0	0.0	-24.4	0.0
Cc1ccc(NC(=O)c2cc(NC(=O)CCC(=O)O)ccc2N2CCCCC2)cc1	-0.9	-32.2	-4.6	92.2*	4.6
CCOC(=O)c1c(NC(=O)c2ccccc2Cl)sc2c1CCc1ccccc1-2	-1.9	nt	nt	nt	nt
CCN(CC)S(=O)(=O)c1cccc(C(=O)Oc2cccc(NC(=O)c3cccs3)c2)c1	-8.3	nt	nt	nt	nt
O=S(=O)(c1ccc(Oc2ccc(Br)cc2F)nc1)N1CCCCC1	nt	nt	-40.3	-43.5	40.3*
Cc1cc(C)c(S(=O)(=O)Nc2ccc3c4c(cccc24)CC3)c(C)c1	nt	57.2	-41.9	59.4	41.9*
C=CCNCc1cccn1-c1sc2c(c1C#N)CCCC2	-2.1	53.8	-30.6	8.3	30.6*
Cc1nn(Cc2ccccc2)c(C)c1NC(=O)CSc1nc(C2CC2)nc2c1cnn2-c1ccccc1	0.4	-0.6	-46.5	-9.6	46.5*
Cc1ccc(-c2ccc(=O)[nH]n2)cc1	nt	-20.2	-98.5	82.3*	98.5*
O=C(COc1ccccc1)Nc1cccc(-c2nc3cc4ccccc4cc3[nH]2)c1	nt	24.7	-4.8	45.1	4.8

Compound activity: PubChem, several laboratories
